Test results reported in the supplement of paper PMC10849652.
The full data set covers some 7,900 targets. This sample favours those with a hit. About 0.6% of all pairs of compound and target were hits.

Compound: c1cn2cc(-c3ccc4cn[nH]c4c3)nc(Nc3ccc(N4CCOCC4)cc3)c2n1 [entospletinib]
Test: log2 fold change, soluble protein after heating vs DMSO (PISA); higher = thermal stabilisation; K562 cells, 10 uM, 30 min; active = over 0.2 and 3.5 SD of the protein, either way, in both replicates (recomputed)
How it was run: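 K562 cells at 2×10^6 cells/mL were treated for 30 min with 10 μM compound, and aliquots were heated for 3 min over 48°C-58°C before pooling. Extraction used PBS with 0.5% NP-40 at 4°C, and soluble protein was the supernatant after 21,000xg for 90 min, measured by TMTpro 16plex LC-MS/MS with channel sums equalised. Thermal stability values, relative to control samples and from duplicates, are log2 fold changes.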

UniProt Q14157, sequence (Q14157 whole entry, looked up): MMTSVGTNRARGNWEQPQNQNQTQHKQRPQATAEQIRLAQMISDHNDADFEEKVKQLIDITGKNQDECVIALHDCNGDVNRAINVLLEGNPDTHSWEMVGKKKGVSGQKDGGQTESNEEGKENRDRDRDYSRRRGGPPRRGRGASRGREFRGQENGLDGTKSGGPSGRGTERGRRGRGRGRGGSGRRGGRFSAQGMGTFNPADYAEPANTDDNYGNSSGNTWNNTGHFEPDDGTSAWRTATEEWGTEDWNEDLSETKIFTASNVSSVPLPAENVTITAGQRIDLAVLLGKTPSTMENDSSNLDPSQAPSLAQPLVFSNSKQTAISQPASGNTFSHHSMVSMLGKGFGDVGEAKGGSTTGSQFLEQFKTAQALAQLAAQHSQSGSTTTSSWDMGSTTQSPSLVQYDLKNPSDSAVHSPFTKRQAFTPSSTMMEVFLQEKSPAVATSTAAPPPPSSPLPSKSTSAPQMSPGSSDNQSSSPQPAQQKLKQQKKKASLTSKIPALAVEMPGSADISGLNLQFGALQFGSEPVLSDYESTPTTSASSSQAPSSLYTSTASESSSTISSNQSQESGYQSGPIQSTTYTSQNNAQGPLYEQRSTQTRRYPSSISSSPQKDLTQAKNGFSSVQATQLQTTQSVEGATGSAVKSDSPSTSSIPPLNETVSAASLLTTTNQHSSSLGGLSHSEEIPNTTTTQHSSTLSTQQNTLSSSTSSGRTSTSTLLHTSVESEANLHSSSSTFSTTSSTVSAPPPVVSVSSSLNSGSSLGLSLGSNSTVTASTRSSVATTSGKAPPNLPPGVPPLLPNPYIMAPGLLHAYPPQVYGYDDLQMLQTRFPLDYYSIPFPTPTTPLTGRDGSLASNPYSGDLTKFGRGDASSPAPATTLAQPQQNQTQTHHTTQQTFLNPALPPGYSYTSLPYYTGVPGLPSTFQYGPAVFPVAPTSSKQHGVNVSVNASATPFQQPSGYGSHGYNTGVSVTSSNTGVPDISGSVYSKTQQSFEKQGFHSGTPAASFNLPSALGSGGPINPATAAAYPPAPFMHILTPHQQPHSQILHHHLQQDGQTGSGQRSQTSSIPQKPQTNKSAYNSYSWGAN
UniProt Q8NE00, sequence (Q8NE00 whole entry, looked up): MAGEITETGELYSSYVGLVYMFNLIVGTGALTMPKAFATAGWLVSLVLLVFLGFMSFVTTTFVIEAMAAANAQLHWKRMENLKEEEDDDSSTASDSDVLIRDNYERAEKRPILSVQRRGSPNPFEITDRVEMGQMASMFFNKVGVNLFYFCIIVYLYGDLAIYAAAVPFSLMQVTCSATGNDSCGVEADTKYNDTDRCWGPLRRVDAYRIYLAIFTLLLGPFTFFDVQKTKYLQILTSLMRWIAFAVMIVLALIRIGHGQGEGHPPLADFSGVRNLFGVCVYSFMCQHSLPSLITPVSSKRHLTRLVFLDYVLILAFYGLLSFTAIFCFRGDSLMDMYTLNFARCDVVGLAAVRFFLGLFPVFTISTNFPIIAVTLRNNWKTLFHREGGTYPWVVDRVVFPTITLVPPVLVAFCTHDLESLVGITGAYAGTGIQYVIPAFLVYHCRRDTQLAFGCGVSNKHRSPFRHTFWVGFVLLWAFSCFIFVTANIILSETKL
UniProt Q16763, sequence (Q16763 whole entry, looked up): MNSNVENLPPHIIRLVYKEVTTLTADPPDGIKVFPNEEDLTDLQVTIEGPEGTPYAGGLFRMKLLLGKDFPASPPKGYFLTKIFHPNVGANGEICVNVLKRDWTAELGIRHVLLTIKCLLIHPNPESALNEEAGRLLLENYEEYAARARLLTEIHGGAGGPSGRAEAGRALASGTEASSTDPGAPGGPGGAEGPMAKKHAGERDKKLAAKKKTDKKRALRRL
UniProt P49754, sequence (P49754 whole entry, looked up): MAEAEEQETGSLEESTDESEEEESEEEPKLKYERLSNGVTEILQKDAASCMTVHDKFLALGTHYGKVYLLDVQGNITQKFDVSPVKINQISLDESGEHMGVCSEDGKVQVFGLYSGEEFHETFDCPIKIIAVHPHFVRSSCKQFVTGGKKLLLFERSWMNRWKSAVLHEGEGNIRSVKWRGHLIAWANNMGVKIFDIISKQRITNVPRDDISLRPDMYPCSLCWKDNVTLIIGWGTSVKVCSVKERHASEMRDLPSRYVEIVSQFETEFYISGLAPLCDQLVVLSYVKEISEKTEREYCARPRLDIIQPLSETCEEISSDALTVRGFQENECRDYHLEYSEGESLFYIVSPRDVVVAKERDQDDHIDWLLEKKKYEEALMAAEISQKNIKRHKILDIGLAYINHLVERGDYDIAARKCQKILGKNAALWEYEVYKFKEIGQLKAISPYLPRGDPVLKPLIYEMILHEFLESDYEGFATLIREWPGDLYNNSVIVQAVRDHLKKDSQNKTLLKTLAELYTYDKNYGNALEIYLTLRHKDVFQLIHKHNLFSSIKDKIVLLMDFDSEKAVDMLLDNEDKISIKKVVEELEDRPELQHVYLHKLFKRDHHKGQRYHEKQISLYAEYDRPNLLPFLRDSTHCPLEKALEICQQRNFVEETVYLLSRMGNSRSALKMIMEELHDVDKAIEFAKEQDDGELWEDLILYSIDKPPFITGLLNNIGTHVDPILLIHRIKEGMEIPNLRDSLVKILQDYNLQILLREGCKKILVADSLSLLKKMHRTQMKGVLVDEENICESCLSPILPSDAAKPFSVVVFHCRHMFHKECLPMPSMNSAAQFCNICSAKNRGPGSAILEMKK
UniProt Q12768, sequence (Q12768 whole entry, looked up): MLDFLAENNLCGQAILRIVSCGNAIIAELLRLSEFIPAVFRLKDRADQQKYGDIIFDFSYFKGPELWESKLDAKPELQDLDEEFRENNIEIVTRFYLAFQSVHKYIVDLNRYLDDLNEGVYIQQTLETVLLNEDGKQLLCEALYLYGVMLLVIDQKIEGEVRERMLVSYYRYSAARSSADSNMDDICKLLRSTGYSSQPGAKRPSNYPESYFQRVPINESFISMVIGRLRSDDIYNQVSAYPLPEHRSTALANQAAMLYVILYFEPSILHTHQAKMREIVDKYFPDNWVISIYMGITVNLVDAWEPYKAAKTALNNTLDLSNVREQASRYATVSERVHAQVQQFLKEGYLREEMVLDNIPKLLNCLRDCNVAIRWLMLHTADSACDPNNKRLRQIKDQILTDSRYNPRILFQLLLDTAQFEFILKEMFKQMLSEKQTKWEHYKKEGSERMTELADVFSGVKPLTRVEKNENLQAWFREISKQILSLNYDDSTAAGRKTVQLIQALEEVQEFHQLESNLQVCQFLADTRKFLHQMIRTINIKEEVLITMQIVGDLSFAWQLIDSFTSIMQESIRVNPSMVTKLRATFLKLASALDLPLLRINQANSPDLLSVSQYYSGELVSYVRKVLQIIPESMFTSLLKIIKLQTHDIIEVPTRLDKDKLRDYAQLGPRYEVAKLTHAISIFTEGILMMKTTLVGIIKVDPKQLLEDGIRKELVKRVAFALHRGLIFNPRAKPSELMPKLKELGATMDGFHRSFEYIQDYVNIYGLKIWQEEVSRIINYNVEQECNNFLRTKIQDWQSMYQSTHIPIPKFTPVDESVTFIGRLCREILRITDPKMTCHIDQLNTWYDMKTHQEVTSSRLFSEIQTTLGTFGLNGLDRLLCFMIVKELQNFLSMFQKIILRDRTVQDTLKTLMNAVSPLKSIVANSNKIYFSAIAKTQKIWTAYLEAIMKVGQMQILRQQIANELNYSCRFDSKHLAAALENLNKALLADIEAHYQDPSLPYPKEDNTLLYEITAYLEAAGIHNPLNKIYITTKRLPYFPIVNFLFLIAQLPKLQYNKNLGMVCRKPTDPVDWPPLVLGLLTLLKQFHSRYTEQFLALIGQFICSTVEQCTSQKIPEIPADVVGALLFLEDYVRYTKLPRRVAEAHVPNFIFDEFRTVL
UniProt Q9NP79, sequence (Q9NP79 whole entry, looked up): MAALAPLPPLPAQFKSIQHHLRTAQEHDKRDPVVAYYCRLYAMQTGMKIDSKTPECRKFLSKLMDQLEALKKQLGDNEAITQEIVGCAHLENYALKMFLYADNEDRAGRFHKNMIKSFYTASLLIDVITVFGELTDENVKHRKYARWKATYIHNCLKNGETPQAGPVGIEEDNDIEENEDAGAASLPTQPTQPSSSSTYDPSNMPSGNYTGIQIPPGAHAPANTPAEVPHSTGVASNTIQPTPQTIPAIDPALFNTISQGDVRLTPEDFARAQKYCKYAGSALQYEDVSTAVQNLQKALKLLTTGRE
UniProt P51668, sequence (P51668 whole entry, looked up): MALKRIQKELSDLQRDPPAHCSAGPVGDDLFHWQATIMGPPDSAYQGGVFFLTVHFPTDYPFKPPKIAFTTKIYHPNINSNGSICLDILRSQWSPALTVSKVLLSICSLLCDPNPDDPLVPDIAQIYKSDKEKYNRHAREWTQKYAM
UniProt Q9NX01, sequence (Q9NX01 whole entry, looked up): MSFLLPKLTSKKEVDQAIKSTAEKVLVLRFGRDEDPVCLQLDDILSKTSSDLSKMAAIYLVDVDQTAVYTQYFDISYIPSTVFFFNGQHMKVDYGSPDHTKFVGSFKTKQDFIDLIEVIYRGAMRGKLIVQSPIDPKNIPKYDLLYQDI
UniProt O60701, sequence (O60701 whole entry, looked up): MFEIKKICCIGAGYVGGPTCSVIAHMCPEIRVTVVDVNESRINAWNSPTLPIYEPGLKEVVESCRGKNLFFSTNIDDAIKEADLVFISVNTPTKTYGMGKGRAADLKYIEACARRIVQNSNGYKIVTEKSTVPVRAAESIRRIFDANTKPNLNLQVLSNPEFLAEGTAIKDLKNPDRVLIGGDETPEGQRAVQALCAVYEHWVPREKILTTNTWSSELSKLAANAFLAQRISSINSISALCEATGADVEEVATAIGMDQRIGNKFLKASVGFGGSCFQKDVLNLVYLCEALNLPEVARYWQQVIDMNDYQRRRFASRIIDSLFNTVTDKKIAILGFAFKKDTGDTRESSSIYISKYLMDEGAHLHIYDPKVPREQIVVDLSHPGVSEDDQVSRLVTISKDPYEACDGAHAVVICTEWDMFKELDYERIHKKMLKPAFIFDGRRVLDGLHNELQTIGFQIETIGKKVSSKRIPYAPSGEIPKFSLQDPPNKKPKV
UniProt P61960, sequence (P61960 whole entry, looked up): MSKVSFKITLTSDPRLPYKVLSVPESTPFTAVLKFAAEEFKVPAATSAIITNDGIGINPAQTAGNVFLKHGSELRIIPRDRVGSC

log2 fold change, inactive:
TOE1 (UniProt Q96GM8) 0.058, USP48 (UniProt Q86UV5) -0.055, TUBA4A (UniProt C9JJQ8) -0.27, WDR43 (UniProt Q15061) -0.048, UFD1 isoform 1 (UniProt Q92890) -0.047, TOM1 isoform 2 (UniProt O60784) 0.009, TXNL4B (UniProt Q9NX01) 0.002, VTA1 (UniProt Q9NP79) -0.005, XPNPEP1 isoform 3 (UniProt Q9NQW7) -0.027, UTP3 (UniProt Q9NQZ2) -0.009, TMEM104 (UniProt Q8NE00) 0.001, TSFM (UniProt P43897) -0.191, TRAPPC3 (UniProt O43617) -0.013, TMEM192 (UniProt Q8IY95) 0.071, TMEM208 (UniProt Q9BTX3) -0.062, WARS2 (UniProt Q9UGM6) -0.042, USP15 (UniProt Q9Y4E8) 0.018, WDR18 (UniProt Q9BV38) -0.061, VPS33A (UniProt Q96AX1) 0.099, WASHC5 (UniProt Q12768) -0.041, TRAPPC2L (UniProt Q9UL33) 0.039, UBC (UniProt P0CG48) 0.068, WARS1 (UniProt G3V5U1) 0.342, UTP4 (UniProt Q969X6) -0.058, TTC33 (UniProt Q6PID6) 0.094, UGDH (UniProt O60701) -0.033, USP9X (UniProt Q93008) -0.01, VPS33B (UniProt Q9H267) 0.008, TMEM184C (UniProt Q9NVA4) 0.041, UBE2S (UniProt Q16763) -0.029, UBAP2L isoform 5 (UniProt Q14157) -0.007, UBAP2L isoform 1 (UniProt Q14157) -0.065, XRCC5 (UniProt P13010) -0.039, USP14 (UniProt P54578) -0.03, TNFAIP8 isoform 4 (UniProt O95379) 0.036, TMEM70 (UniProt Q9BUB7) -0.009, UFM1 (UniProt P61960) -0.079, TRIP10 isoform 2 (UniProt Q15642) 0.062, VPS41 (UniProt P49754) 0.017, UBE2D1 (UniProt P51668) -0.025
